Data taken from PubChem BioAssay AID1159580 (chemical genetic matrix, 2015).
The campaign covered roughly 5,500 compounds. About 2,000 (36%) were called active. Roughly 18% stayed inconclusive and do not appear here. No stated cut-off is given here; in the data, active means normalized growth mostly below about 0.91 (no sharp cut-off); inconclusive means no clear call, values can overlap the other calls; inactive means mostly above about 0.92. The list shows a part of the results.

Assay: chemical genetic growth profiling, strain panel (AID 1159580);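 further: tested at 20 µM; growth read once vehicle control cultures reached saturation at 30 °C; 1 = growth at the plate median or of vehicle wells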
Conditions: growth OD

Measured: normalized growth

COc1ccc(C(=O)c2ccc(O)cc2)c(O)c1O
inactive: S. cerevisiae deletion strains, locus YAL013W, strain DEP1, stronger effect = lower value 1.04 | S. cerevisiae deletion strains, locus YAL021C, strain ccr4, stronger effect = lower value 0.963 | S. cerevisiae deletion strains, locus YAL026C, strain drs2, stronger effect = lower value 0.961 | S. cerevisiae deletion strains, locus YAL030W, strain snc1, stronger effect = lower value 0.967 | S. cerevisiae deletion strains, locus YBL061C, strain skt5, stronger effect = lower value 0.97 | S. cerevisiae deletion strains, locus YBR009C, strain hhf1, stronger effect = lower value 0.951 | S. cerevisiae deletion strains, locus YBR021W, strain FUR4, stronger effect = lower value 1.02 | S. cerevisiae deletion strains, locus YBR023C, strain chs3, stronger effect = lower value 0.968 | S. cerevisiae deletion strains, locus YBR171W, strain sec66, stronger effect = lower value 0.965 | S. cerevisiae deletion strains, locus YBR229C, strain ROT2, stronger effect = lower value 1.02 | S. cerevisiae deletion strains, locus YBR231C, strain swc5, stronger effect = lower value 0.96 | S. cerevisiae deletion strains, locus YBR279W, strain paf1, stronger effect = lower value 0.974 | S. cerevisiae deletion strains, locus YCL011C, strain gbp2, stronger effect = lower value 0.961 | S. cerevisiae deletion strains, locus YCL016C, strain dcc1, stronger effect = lower value 0.974 | S. cerevisiae deletion strains, locus YCL029C, strain bik1, stronger effect = lower value 0.993 | S. cerevisiae deletion strains, locus YCL061C, strain MRC1, stronger effect = lower value 0.984 | S. cerevisiae deletion strains, locus YCL069W, strain vba3, stronger effect = lower value 0.98 | S. cerevisiae deletion strains, locus YCR088W, strain abp1, stronger effect = lower value 0.973 | S. cerevisiae deletion strains, locus YDL005C, strain med2, stronger effect = lower value 0.968 | S. cerevisiae deletion strains, locus YDL035C, strain GPR1, stronger effect = lower value 1.04 | S. cerevisiae deletion strains, locus YDL040C, strain nat1, stronger effect = lower value 0.972 | S. cerevisiae deletion strains, locus YDL074C, strain BRE1, stronger effect = lower value 1.01 | S. cerevisiae deletion strains, locus YDL101C, strain DUN1, stronger effect = lower value 1.02 | S. cerevisiae deletion strains, locus YDL134C, strain PPH21, stronger effect = lower value 1.01 | S. cerevisiae deletion strains, locus YDL185W, strain tfp1, stronger effect = lower value 0.995 | S. cerevisiae deletion strains, locus YDL192W, strain arf1, stronger effect = lower value 0.997 | S. cerevisiae deletion strains, locus YDR001C, strain nth1, stronger effect = lower value 0.973 | S. cerevisiae deletion strains, locus YDR069C, strain doa4, stronger effect = lower value 0.928 | S. cerevisiae deletion strains, locus YDR101C, strain arx1, stronger effect = lower value 1 | S. cerevisiae deletion strains, locus YDR137W, strain rgp1, stronger effect = lower value 0.975 | S. cerevisiae deletion strains, locus YDR159W, strain sac3, stronger effect = lower value 0.959 | S. cerevisiae deletion strains, locus YDR162C, strain NBP2, stronger effect = lower value 1.04 | S. cerevisiae deletion strains, locus YDR195W, strain ref2 0.969 | S. cerevisiae deletion strains, locus YDR297W, strain sur2, stronger effect = lower value 0.969 | S. cerevisiae deletion strains, locus YDR318W, strain mcm21, stronger effect = lower value 0.997 | S. cerevisiae deletion strains, locus YDR334W, strain swr1, stronger effect = lower value 0.952 | S. cerevisiae deletion strains, locus YDR335W, strain msn5, stronger effect = lower value 0.983 | S. cerevisiae deletion strains, locus YDR388W, stronger effect = lower value 0.985 | S. cerevisiae deletion strains, locus YDR392W, strain spt3, stronger effect = lower value 0.852 | S. cerevisiae deletion strains, locus YDR502C, strain sam2, stronger effect = lower value 0.968 | S. cerevisiae deletion strains, locus YEL003W, strain gim4, stronger effect = lower value 0.962 | S. cerevisiae deletion strains, locus YEL037C, strain rad23, stronger effect = lower value 0.965 | S. cerevisiae deletion strains, locus YEL061C, strain CIN8 (second series), stronger effect = lower value 0.955 | S. cerevisiae deletion strains, locus YEL061C, strain CIN8, stronger effect = lower value 1.01 | S. cerevisiae deletion strains, locus YER015W, strain faa2, stronger effect = lower value 0.961 | S. cerevisiae deletion strains, locus YER016W, strain bim1, stronger effect = lower value 0.978 | S. cerevisiae deletion strains, locus YER110C, stronger effect = lower value 0.983 | S. cerevisiae deletion strains, locus YER111C, strain swi4, stronger effect = lower value 0.963 | S. cerevisiae deletion strains, locus YER155C, strain BEM2 (second series), stronger effect = lower value 0.911 | S. cerevisiae deletion strains, locus YER155C, strain BEM2, stronger effect = lower value 1.02 | S. cerevisiae deletion strains, locus YER167W, strain BCK2, stronger effect = lower value 1.02 | S. cerevisiae deletion strains, locus YFR010W, strain ubp6, stronger effect = lower value 0.942 | S. cerevisiae deletion strains, locus YGL078C, strain dbp3, stronger effect = lower value 0.961 | S. cerevisiae deletion strains, locus YGL086W, strain mad1, stronger effect = lower value 0.992 | S. cerevisiae deletion strains, locus YGL167C, strain pmr1, stronger effect = lower value 0.952 | S. cerevisiae deletion strains, locus YGL173C, strain kem1, stronger effect = lower value 0.969 | S. cerevisiae deletion strains, locus YGL227W, strain vid30, stronger effect = lower value 0.937 | S. cerevisiae deletion strains, locus YGL240W, strain doc1, stronger effect = lower value 0.94 | S. cerevisiae deletion strains, locus YGL248W, strain PDE1, stronger effect = lower value 0.986 | S. cerevisiae deletion strains, locus YGL253W, strain hxk2, stronger effect = lower value 0.984 | S. cerevisiae deletion strains, locus YGR135W, strain pre9, stronger effect = lower value 0.95 | S. cerevisiae deletion strains, locus YGR252W, strain gcn5, stronger effect = lower value 0.893 | S. cerevisiae deletion strains, locus YHR013C, strain ard1, stronger effect = lower value 0.916 | S. cerevisiae deletion strains, locus YHR027C, strain rpn1, stronger effect = lower value 0.988 | S. cerevisiae deletion strains, locus YHR079C, strain IRE1 (second series), stronger effect = lower value 0.985 | S. cerevisiae deletion strains, locus YHR094C, strain hxt1, stronger effect = lower value 0.978 | S. cerevisiae deletion strains, locus YHR129C, strain ARP1, stronger effect = lower value 1.01 | S. cerevisiae deletion strains, locus YHR142W, strain chs7, stronger effect = lower value 0.987 | S. cerevisiae deletion strains, locus YHR200W, strain rpn10, stronger effect = lower value 0.973 | S. cerevisiae deletion strains, locus YIL066C, strain RNR3, stronger effect = lower value 1.03 | S. cerevisiae deletion strains, locus YIL073C, strain SPO22, stronger effect = lower value 0.992 | S. cerevisiae deletion strains, locus YIL125W, strain kgd1, stronger effect = lower value 1 | S. cerevisiae deletion strains, locus YIR030C, strain dcg1, stronger effect = lower value 0.994 | S. cerevisiae deletion strains, locus YJL092W, strain hpr5, stronger effect = lower value 0.978 | S. cerevisiae deletion strains, locus YJL095W, strain BCK1 (second series), stronger effect = lower value 0.977 | S. cerevisiae deletion strains, locus YJL095W, strain BCK1, stronger effect = lower value 0.986 | S. cerevisiae deletion strains, locus YJL115W, strain asf1, stronger effect = lower value 0.985 | S. cerevisiae deletion strains, locus YJL129C, strain trk1, stronger effect = lower value 0.935 | S. cerevisiae deletion strains, locus YJL134W, strain LCB3, stronger effect = lower value 1.02 | S. cerevisiae deletion strains, locus YJL154C, strain vps35, stronger effect = lower value 0.972 | S. cerevisiae deletion strains, locus YJL164C, strain tpk1, stronger effect = lower value 0.979 | S. cerevisiae deletion strains, locus YJL166W, strain qcr8, stronger effect = lower value 0.972 | S. cerevisiae deletion strains, locus YJL168C, strain set2, stronger effect = lower value 1 | S. cerevisiae deletion strains, locus YJL187C, strain SWE1 (second series), stronger effect = lower value 0.998 | S. cerevisiae deletion strains, locus YJL187C, strain SWE1, stronger effect = lower value 0.968 | S. cerevisiae deletion strains, locus YKL009W, strain mrt4, stronger effect = lower value 1.01 | S. cerevisiae deletion strains, locus YKL068W, stronger effect = lower value 0.991 | S. cerevisiae deletion strains, locus YKL085W, strain MDH1 (second series), stronger effect = lower value 1 | S. cerevisiae deletion strains, locus YKL085W, strain MDH1, stronger effect = lower value 1 | S. cerevisiae deletion strains, locus YKL160W, strain elf1, stronger effect = lower value 0.994 | S. cerevisiae deletion strains, locus YKR001C, strain vps1, stronger effect = lower value 1 | S. cerevisiae deletion strains, locus YKR026C, strain gcn3, stronger effect = lower value 0.948 | S. cerevisiae deletion strains, locus YKR091W, strain srl3, stronger effect = lower value 0.972 | S. cerevisiae deletion strains, locus YLL001W, strain dnm1, stronger effect = lower value 0.986 | S. cerevisiae deletion strains, locus YLL026W, stronger effect = lower value 0.978 | S. cerevisiae deletion strains, locus YLL041C, strain sdh2, stronger effect = lower value 0.992 | S. cerevisiae deletion strains, locus YLR027C, strain aat2, stronger effect = lower value 0.965 | S. cerevisiae deletion strains, locus YLR039C, strain RIC1, stronger effect = lower value 1.12 | S. cerevisiae deletion strains, locus YLR058C, strain SHM2, stronger effect = lower value 1.01 | S. cerevisiae deletion strains, locus YLR102C, strain apc9, stronger effect = lower value 0.966 | S. cerevisiae deletion strains, locus YLR221C, strain rsa3, stronger effect = lower value 0.933 | S. cerevisiae deletion strains, locus YLR258W, strain gsy2, stronger effect = lower value 0.969 | S. cerevisiae deletion strains, locus YLR262C, strain YPT6 (second series), stronger effect = lower value 0.936 | S. cerevisiae deletion strains, locus YLR268W, strain sec22, stronger effect = lower value 1.01 | S. cerevisiae deletion strains, locus YLR320W, strain mms22, stronger effect = lower value 0.968 | S. cerevisiae deletion strains, locus YLR330W, strain CHS5, stronger effect = lower value 1.02 | S. cerevisiae deletion strains, locus YLR342W, strain FKS1 (second series), stronger effect = lower value 1.02 | S. cerevisiae deletion strains, locus YLR342W, strain FKS1, stronger effect = lower value 0.952 | S. cerevisiae deletion strains, locus YLR357W, strain rsc2, stronger effect = lower value 0.909 | S. cerevisiae deletion strains, locus YLR370C, strain arc18, stronger effect = lower value 0.968 | S. cerevisiae deletion strains, locus YLR371W, strain rom2, stronger effect = lower value 0.982 | S. cerevisiae deletion strains, locus YLR384C, strain iki3, stronger effect = lower value 0.984 | S. cerevisiae deletion strains, locus YLR418C, strain cdc73, stronger effect = lower value 0.986 | S. cerevisiae deletion strains, locus YML016C, strain PPZ1, stronger effect = lower value 1.02 | S. cerevisiae deletion strains, locus YML032C, strain rad52, stronger effect = lower value 0.97 | S. cerevisiae deletion strains, locus YML120C, strain ndi1, stronger effect = lower value 0.954 | S. cerevisiae deletion strains, locus YML124C, strain tub3, stronger effect = lower value 0.981 | S. cerevisiae deletion strains, locus YMR058W, strain fet3, stronger effect = lower value 0.94 | S. cerevisiae deletion strains, locus YMR078C, strain ctf18, stronger effect = lower value 0.971 | S. cerevisiae deletion strains, locus YMR125W, strain sto1, stronger effect = lower value 0.97 | S. cerevisiae deletion strains, locus YMR129W, stronger effect = lower value 0.965 | S. cerevisiae deletion strains, locus YMR205C, strain PFK2, stronger effect = lower value 0.946 | S. cerevisiae deletion strains, locus YMR223W, strain ubp8, stronger effect = lower value 0.978 | S. cerevisiae deletion strains, locus YMR231W, strain pep5, stronger effect = lower value 0.979 | S. cerevisiae deletion strains, locus YMR307W, strain GAS1, stronger effect = lower value 0.992 | S. cerevisiae deletion strains, locus YNL067W, strain RPL9B, stronger effect = lower value 0.998 | S. cerevisiae deletion strains, locus YNL071W, strain lat1, stronger effect = lower value 0.984 | S. cerevisiae deletion strains, locus YNL153C, strain GIM3, stronger effect = lower value 0.985 | S. cerevisiae deletion strains, locus YNL209W, strain ssb2, stronger effect = lower value 0.975 | S. cerevisiae deletion strains, locus YNL233W, strain BNI4, stronger effect = lower value 0.989 | S. cerevisiae deletion strains, locus YNL248C, strain rpa49, stronger effect = lower value 0.995 | S. cerevisiae deletion strains, locus YNL250W, strain rad50, stronger effect = lower value 0.981 | S. cerevisiae deletion strains, locus YNL271C, strain bni1, stronger effect = lower value 0.984 | S. cerevisiae deletion strains, locus YNL298W, strain CLA4, stronger effect = lower value 0.991 | S. cerevisiae deletion strains, locus YNL307C, strain MCK1, stronger effect = lower value 0.97 | S. cerevisiae deletion strains, locus YNL322C, strain KRE1 (second series), stronger effect = lower value 0.952 | S. cerevisiae deletion strains, locus YNR049C, strain mso1, stronger effect = lower value 0.972 | S. cerevisiae deletion strains, locus YNR052C, strain pop2, stronger effect = lower value 0.979 | S. cerevisiae deletion strains, locus YOL006C, strain TOP1, stronger effect = lower value 1.15 | S. cerevisiae deletion strains, locus YOL012C, strain htz1 1.45 | S. cerevisiae deletion strains, locus YOL147C, strain pex11, stronger effect = lower value 0.994 | S. cerevisiae deletion strains, locus YOR001W, strain rrp6, stronger effect = lower value 1 | S. cerevisiae deletion strains, locus YOR061W, strain CKA2, stronger effect = lower value 1.03 | S. cerevisiae deletion strains, locus YOR069W, strain VPS5, stronger effect = lower value 1.01 | S. cerevisiae deletion strains, locus YOR070C, strain gyp1, stronger effect = lower value 0.973 | S. cerevisiae deletion strains, locus YOR080W, strain dia2, stronger effect = lower value 0.97 | S. cerevisiae deletion strains, locus YOR083W, strain WHI5, stronger effect = lower value 0.992 | S. cerevisiae deletion strains, locus YOR106W, strain vam3, stronger effect = lower value 0.964 | S. cerevisiae deletion strains, locus YOR136W, strain idh2, stronger effect = lower value 0.985 | S. cerevisiae deletion strains, locus YOR144C, strain elg1, stronger effect = lower value 0.998 | S. cerevisiae deletion strains, locus YOR184W, strain ser1, stronger effect = lower value 1.05 | S. cerevisiae deletion strains, locus YOR265W, strain rbl2, stronger effect = lower value 0.979 | S. cerevisiae deletion strains, locus YOR270C, strain vph1, stronger effect = lower value 0.957 | S. cerevisiae deletion strains, locus YOR290C, strain snf2, stronger effect = lower value 0.9 | S. cerevisiae deletion strains, locus YOR316C, strain cot1, stronger effect = lower value 0.971 | S. cerevisiae deletion strains, locus YPL051W, strain arl3, stronger effect = lower value 0.993 | S. cerevisiae deletion strains, locus YPL055C, strain LGE1, stronger effect = lower value 1.05 | S. cerevisiae deletion strains, locus YPL078C, strain atp4, stronger effect = lower value 0.986 | S. cerevisiae deletion strains, locus YPL106C, strain sse1, stronger effect = lower value 0.889 | S. cerevisiae deletion strains, locus YPL240C, strain hsp82, stronger effect = lower value 0.995 | S. cerevisiae deletion strains, locus YPL241C, strain CIN2, stronger effect = lower value 1.02 | S. cerevisiae deletion strains, locus YPR119W, strain clb2, stronger effect = lower value 0.971 | S. cerevisiae deletion strains, locus YPR141C, strain kar3, stronger effect = lower value 1.01 | S. cerevisiae deletion strains, locus YPR163C, strain tif3, stronger effect = lower value 0.983 | S. cerevisiae deletion strains, locus YPR167C, strain met16, stronger effect = lower value 0.981 | S. cerevisiae deletion strains, strain wtn01, stronger effect = lower value 0.993 | S. cerevisiae strains, strain wild type, stronger effect = lower value 1.04
